Measured values taken from PubChem BioAssay AID1053175 (ICCB-Longwood Screening Facility, Harvard Medical School, 2014).
Where “and” joins values, the source holds several entries; their conditions need not be identical. Equal entries are not always repeated. Out of some 330,000 compounds screened, about 700 (0.21%) were called active.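 The calls were made as follows: active = OD600 absorbance below the run mean of sample wells minus 3.6 SD, in any replicate (cut at about 0.56 in these data); inactive = the rest.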 The entries come from a sample that favours actives as a whole.

test: E. coli growth inhibition, primary screen, OD600 (AID 1053175); details: Escherichia coli growth, OD600, 23 h; hits give low values

Row | Compound | OD600 absorbance
1 | CCc1ccc(C=NNC(=O)Cc2ccc(OC)c(OC)c2)s1 | 0.627 (inactive)
2 | CC(NC(=O)COc1ccc(C=NNC(=O)C(=O)Nc2ccccc2Br)cc1)c1ccccc1 (configuration not stated) | 0.788 (inactive)
3 | Cc1c(C(=O)NC(C)C2CC3CCC2C3)cccc1[N+](=O)[O-] (configuration not stated) | 0.695 (inactive)
4 | FC(F)(F)c1cccc(NC(=S)Nc2cccc(Cl)c2)c1 | 0.501 (active)
5 | CC(=NNS(=O)(=O)c1ccc(Br)cc1)c1ccc(-n2ccnc2)cc1 | 0.734 (inactive)
6 | C=CCSc1nsc(NC(=O)Nc2cccc(C(C)=O)c2)n1 | 0.61 (inactive)
7 | CCOC(=O)C1C2COc3cc(OC)ccc3C2N2C(=O)N(c3cccc(F)c3)C(=O)[C@@]12C (some centres not stated) | 0.694 (inactive) and 0.697 (inactive) and 0.645 (inactive)
8 | CC(NCC(=O)Nc1cc(Cl)cc(Cl)c1)c1ccccc1 (configuration not stated) | 0.522 (active)
9 | COc1ccc(CN2C(CC(=O)O)c3ccccc3S2(=O)=O)cc1 (configuration not stated) | 0.676 (inactive)
10 | Cc1ccc(CN2CCN(CC(=O)NN=Cc3ccc(C)o3)CC2)cc1 | 0.613 (inactive)
11 | O=C(Nc1nnc(COc2ccccc2)s1)Nc1ccccc1F | 0.649 (inactive)
12 | CCCCCCn1cc(C(=O)O)c(=O)c2cc(F)c(N3CCCCC3)cc21 | 0.628 (inactive)
13 | O=C(NCc1ccccc1)C1=CC(c2ccccc2)CC(OCCCCO)O1 (configuration not stated) | 0.622 (inactive)
14 | CC1CC2OC(=O)[C@]3(C)C2C(OC3(C)O)[C@]2(C)C(=O)C=CC12 (some centres not stated) | 0.679 (inactive)
15 | O=C1CCCC(=NNC(=O)c2cc(NS(=O)(=O)c3cccs3)cc(NS(=O)(=O)c3cccs3)c2)C1 | 0.669 (inactive)
16 | CCOc1cc(C=NNc2ncnc(Cl)c2N)ccc1O | 0.682 (inactive)
17 | CC(=O)NC(=S)Nc1ccc(NC(=S)NC(=O)c2ccc([N+](=O)[O-])cc2)cc1 | 0.699 (inactive)
18 | CCN1/C(=C/c2ccc3ccc(C)cc3[n+]2CC)Sc2ccccc21 | 0.506 (active)
19 | COc1cc(C=NNC(=O)NC23CC4CC(CC(C4)C2)C3)ccc1OCC(N)=O | 0.652 (inactive)

Row | Compound | OD600 absorbance
20 | C=Cc1ccc(C2=CC(=O)CC(c3ccc(OC)cc3)C2)cc1 (configuration not stated) | 0.663 (inactive)
21 | COC(=O)C1CC2CCC(O)CC2N1Cc1ccc(C(F)(F)F)cc1 (configuration not stated) | 0.627 (inactive) and 0.652 (inactive)
22 | Cn1ccc(=Nc2ccc(NC(=O)c3ccc(N=c4ccn(C)c5ccc([N+](=O)[O-])cc45)cc3)cc2)cc1 | 0.104 (active)
23 | CCn1c(/C=C/c2ccc([N+](=O)[O-])o2)nc2ccccc2c1=O | 0.629 (inactive)
24 | CC(C)(C)c1[nH]c2ccccc2c1C=NO | 0.683 (inactive)
25 | CCOC(=O)C1C2COc3ccc(Cl)cc3C2N2C(=O)c3ccc(C)cc3NC(=O)[C@@]12C (some centres not stated) | 0.705 (inactive)
26 | COc1ccc(C2C3C(=O)N(C(C)(C)C)C(=O)C3[C@]3(C)C(=O)N(c4cccc(C)c4)C(=O)N23)cc1 (some centres not stated) | 0.681 (inactive)
27 | S=C(Nc1cccc(Cl)c1)Nc1ccc2c(c1)OCCO2 | 0.613 (inactive)
28 | CCN=c1scc(C)n1N=Cc1cc(Br)c(O)c(OC)c1 | 0.689 (inactive)
29 | CCn1cc(S(=O)(=O)c2cccc(C)c2)c(=O)c2cc(F)c(N3CCN(C)CC3)cc21 | 0.662 (inactive)
30 | c1ccc(N=C2N=C(Nc3ccccn3)c3ccccc32)nc1 | 0.705 (inactive)
31 | CCNS(=O)(=O)c1ccc(NC(=O)Nc2cccc(C(F)(F)F)c2)cc1 | 0.51 (active)
32 | O=C(O)c1cc(O)c2c(c1)C(C1c3cc(C(=O)O)cc(O)c3C(=O)c3c(OC4OC(CO)C(O)C(O)C4O)cccc31)c1cccc(OC3OC(CO)C(O)C(O)C3O)c1C2=O (configuration not stated) | 0.667 (inactive)
33 | CC(C)(C)C(=O)C=c1[nH]c(=O)c(=Cc2ccccc2F)s1 | 0.718 (inactive)
34 | COc1cc(C=Nn2cnnc2)ccc1OCCOc1ccccc1 | 0.782 (inactive)
35 | COc1cc(C=NNC(=O)c2ccc3nc[nH]c3c2)ccc1O | 0.686 (inactive)
36 | O=C(NN=C/C(Br)=C\c1ccccc1)c1n[nH]c2c1CCC2 | 0.619 (inactive)
37 | Cc1nn(-c2ccccc2)c(C)c1C=Nn1c(-c2ccccc2Br)n[nH]c1=S | 0.624 (inactive)
38 | O=C(/C=C/c1ccc([N+](=O)[O-])o1)NNC(=O)c1ccc(F)cc1 | 0.428 (active)

Row | Compound | OD600 absorbance
39 | O=C(CCNc1n[nH]c(=O)[nH]c1=O)NN=Cc1ccc(Cl)cc1 | 0.691 (inactive)
40 | COc1ccc(OC)c(C=Nn2c(-c3n[nH]c4c3CCC4)n[nH]c2=S)c1 | 0.697 (inactive)
41 | Cc1cc(C(=O)NN=Cc2cccc3ccccc23)c(C)o1 | 0.686 (inactive)
42 | Cc1cc([N+](=O)[O-])cc(C)c1OCC(=O)NN=Cc1ccc(OC(=O)c2ccccc2Br)cc1 | 0.708 (inactive)
43 | CSc1nsc(NC(=O)Nc2ccccc2)n1 | 0.445 (active)
44 | O=C(NN=Cc1ccc(O)cc1)c1ccc(COc2cc(Cl)ccc2Cl)o1 | 0.778 (inactive)
45 | CC(C(=O)N1CCNCC1)n1cc(CCC(=O)O)nn1 (configuration not stated) | 0.694 (inactive)
46 | Cc1csc(NC(=S)Nc2cccc(Cl)c2)n1 | 0.618 (inactive)
47 | C=CCN1c2ccccc2[C@]23CC(C(=O)OC)N(C(=O)c4cc(C)oc4C)C2=NC(C(=O)OC)=C(C(=O)OC)C13 (some centres not stated) | 0.651 (inactive)
48 | Cc1cccc(NC(=S)NC23CN4CN(CN(C4)C2)C3)c1 | 0.691 (inactive)
49 | O=C(NN=Cc1ccco1)c1cccs1 | 0.606 (inactive)
50 | CC(Oc1ccccc1)C(=O)NN=Cc1ccccn1 (configuration not stated) | 0.654 (inactive)
51 | O=[N+]([O-])c1ccc(C=NN2CCN(c3ccc(Cl)cc3)CC2)cc1 | 0.805 (inactive)
52 | CCc1ccc(-c2nn(-c3ccccc3)cc2CSC(=N)N)cc1 | 0.201 (active)
53 | COC(=O)C1=C(C)N(Cc2ccco2)C(=O)NC1c1cccc(C(F)(F)F)c1 (configuration not stated) | 0.7 (inactive)
54 | Oc1c(CN2CCN(c3ccc(F)cc3)CC2)cc(Cl)c2cccnc12 | 0.332 (active)
55 | CC(C)(C)N1C(=O)C2C(c3ccc(Br)cc3)N3C(=O)N(c4ccccc4)C(=O)[C@@]3(Cc3ccccc3)C2C1=O (some centres not stated) | 0.71 (inactive)
56 | O=C(Nc1ccc(C(=O)N2CCOCC2)cc1)Nc1cccc(C(F)(F)F)c1 | 0.664 (inactive)
57 | CC(=NNC(=O)c1cccc(S(=O)(=O)N2CCCC2)c1)c1ccco1 | 0.651 (inactive)
